Results filed as inconclusive are left out. Calls of active or inactive are those of the source. Unless noted, the call rests on the fitted dose curve.
Legend:
[1] = Nuclear factor erythroid 2-related factor 2/antioxidant responsive element (Nrf2/ARE) small molecule agonists: qHTS cell viability counter screen in human keratinocytes (AID 1919968; active means well fitted curve in the direction sought with a large enough effect in the repeat runs; an effect the other way counts as inactive or inconclusive; further: nearly all actives have a fitted effect of over 55% in size)
How it was run: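 Cells of the KeratinoSens line were plated at 1,500 per well and left for 5 h before compound transfer from DMSO stocks. After a 23 h incubation (37 C, 5% CO2), CellTiter-Fluor was added. Signal was taken as fluorescence intensity 1 h later.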

[2] = target: Gonadotropin-releasing hormone receptor (Homo sapiens) (UniProt P30968); assay: Human gonadotropin-releasing hormone receptor (GnRHR) small molecule agonists, calcium flux assay in GnRHR-HEK293 cells (AID 1920063); further: nearly all actives have a fitted effect of over 35% in size
Gonadotropin-releasing hormone receptor (Homo sapiens), sequence (P30968 whole entry, looked up): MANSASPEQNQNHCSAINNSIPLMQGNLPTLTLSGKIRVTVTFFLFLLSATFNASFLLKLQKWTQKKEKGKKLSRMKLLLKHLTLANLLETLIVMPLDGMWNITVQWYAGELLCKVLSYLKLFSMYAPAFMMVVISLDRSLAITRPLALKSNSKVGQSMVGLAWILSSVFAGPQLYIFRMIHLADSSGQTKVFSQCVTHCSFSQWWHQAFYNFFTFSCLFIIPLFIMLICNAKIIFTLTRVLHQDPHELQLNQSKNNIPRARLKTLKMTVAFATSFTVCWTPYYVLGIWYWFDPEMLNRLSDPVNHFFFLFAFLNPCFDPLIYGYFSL
How it was run: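 Compounds dissolved in DMSO are pin-transferred onto dye-loaded GnRHR-HEK293 cells, which were seeded 18 h before at 37 C/5% CO2. Calcium signal is read as fluorescence intensity at 1 s intervals for 3 min.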

[3] = target: KiSS-1 receptor (Homo sapiens) (UniProt Q969F8); assay: Human kisspeptin (KISS1R) small molecule agonists, calcium flux assay in KISS1R-HEK293 cells (AID 1920064; active means well fitted curve in the direction sought with a large enough effect in the repeat runs; an effect the other way counts as inactive or inconclusive)
KiSS-1 receptor (Homo sapiens), sequence (Q969F8 whole entry, looked up): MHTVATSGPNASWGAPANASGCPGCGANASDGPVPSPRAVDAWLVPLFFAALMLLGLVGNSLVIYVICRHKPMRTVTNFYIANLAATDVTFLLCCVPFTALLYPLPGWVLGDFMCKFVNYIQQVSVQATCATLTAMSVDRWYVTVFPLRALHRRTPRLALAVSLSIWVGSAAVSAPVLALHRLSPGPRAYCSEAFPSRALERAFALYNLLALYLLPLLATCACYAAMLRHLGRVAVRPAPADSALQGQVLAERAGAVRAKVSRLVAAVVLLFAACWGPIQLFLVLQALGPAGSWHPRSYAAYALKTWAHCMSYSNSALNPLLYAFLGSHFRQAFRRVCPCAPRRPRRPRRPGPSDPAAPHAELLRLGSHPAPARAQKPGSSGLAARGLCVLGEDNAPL
How it was run: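 Cell line: HEK293, stable human KISS1R. Dye loading 1 h at 37 C after 18 h culture. Read: kinetic fluorescence, 480/540 nm, 3 min at 1 s intervals.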

[4] = G protein-coupled receptor (GPCR) small molecule agonists, calcium flux assay: HEK293 wild type cell line counter screen (AID 1920065)
How it was run: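 Tox21 10K compounds, 15 concentrations each in triplicate, pin-transferred in DMSO onto dye-loaded cells; kinetic read at 480/540 nm for 3 min, 1 s intervals.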

[5] = p53 small molecule agonists, cell-based qHTS assay with rat liver microsomes (AID 1963578)
How it was run: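 Cells carrying a p53 response element–beta-lactamase reporter were plated and rested 5 h, then dosed with compound in DMSO plus rat liver microsomes and NADPH, each at 0.5 mg/mL final. After 16 h at 37 C, LiveBLAzer substrate was added for 2 h.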

[6] = p53 small molecule agonists, cell-based qHTS assay with human liver microsomes: qHTS cell viability counter screen (AID 1963579); further: nearly all actives have a fitted effect of over 45% in size
How it was run: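 Cytotoxicity counter screen: p53RE-bla, 4,000 cells/well; 5 h settle, 37 C/5% CO2; cpd + HLM 0.5 mg/mL + NADPH 0.5 mg/mL (final); 16 h, 37 C; CellTiter-Glo, 30 min RT, luminescence.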

[7] = p53 small molecule agonists, cell-based qHTS assay with rat liver microsomes: qHTS cell viability counter screen (AID 1963580); further: nearly all actives have a fitted effect of over 45% in size
How it was run: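 Counter screen for cytotoxicity under metabolic activation: rat liver microsomes and NADPH, 0.5 mg/mL final each, added with compounds to p53RE-bla HCT-116 cells; 16 h at 37 C, then ATP luminescence read.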

[8] = p53 small molecule agonists, cell-based qHTS assay: qHTS cell viability counter screen (AID 1963581); further: nearly all actives have a fitted effect of over 45% in size
How it was run: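 ATP content measured by luminescence in HCT-116 p53RE-bla cells treated 16 h at 37 C, same wells as the reporter screen.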

[9] = target: 5-hydroxytryptamine receptor 2A (Homo sapiens) (UniProt P28223); assay: 5-hydroxytryptamine receptor 2A (HTR2A) small molecule agonists, cell-based qHTS assay (AID 1963587); further: nearly all actives have a fitted effect of over 30% in size
5-hydroxytryptamine receptor 2A (Homo sapiens), sequence (P28223 whole entry, looked up): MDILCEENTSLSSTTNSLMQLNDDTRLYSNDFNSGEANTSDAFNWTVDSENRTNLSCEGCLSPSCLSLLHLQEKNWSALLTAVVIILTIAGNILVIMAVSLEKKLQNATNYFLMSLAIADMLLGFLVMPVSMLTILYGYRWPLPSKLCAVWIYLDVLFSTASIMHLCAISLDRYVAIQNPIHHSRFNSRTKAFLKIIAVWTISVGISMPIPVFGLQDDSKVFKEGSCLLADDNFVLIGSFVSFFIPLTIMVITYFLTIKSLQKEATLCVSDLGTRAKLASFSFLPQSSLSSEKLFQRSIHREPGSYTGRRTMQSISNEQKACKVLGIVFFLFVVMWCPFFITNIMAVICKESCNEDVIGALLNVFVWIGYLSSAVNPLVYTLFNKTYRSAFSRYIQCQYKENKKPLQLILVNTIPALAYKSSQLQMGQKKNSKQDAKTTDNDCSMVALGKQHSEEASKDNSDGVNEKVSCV
How it was run: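 HTR2A-CHO cells, plated 18 h at 37 C/5% CO2, dye-loaded 1 h at 37 C; compounds in DMSO added by pin tool (agonist mode). Intracellular calcium flux read as kinetic fluorescence on FDSS over 2 min at 1 s intervals.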

[10] = target: Muscarinic acetylcholine receptor M1 (Homo sapiens) (UniProt P11229); assay: Cholinergic receptor muscarinic 1 (CHRM1) small molecule antagonists, cell-based qHTS assay (AID 1963588); further: nearly all actives have a fitted effect of over 40% in size
Muscarinic acetylcholine receptor M1 (Homo sapiens), sequence (P11229 whole entry, looked up): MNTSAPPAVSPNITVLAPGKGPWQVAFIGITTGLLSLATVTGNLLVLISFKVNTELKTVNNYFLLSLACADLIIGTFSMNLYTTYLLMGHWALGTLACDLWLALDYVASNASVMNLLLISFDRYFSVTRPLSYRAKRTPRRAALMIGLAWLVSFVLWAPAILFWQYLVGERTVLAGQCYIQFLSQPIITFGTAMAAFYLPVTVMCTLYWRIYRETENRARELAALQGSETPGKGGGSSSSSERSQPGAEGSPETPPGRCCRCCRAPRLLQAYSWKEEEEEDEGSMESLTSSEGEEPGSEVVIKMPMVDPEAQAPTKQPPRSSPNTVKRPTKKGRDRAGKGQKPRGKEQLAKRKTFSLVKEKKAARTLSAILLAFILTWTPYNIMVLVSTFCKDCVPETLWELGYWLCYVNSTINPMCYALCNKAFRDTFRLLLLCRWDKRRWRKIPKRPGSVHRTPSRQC
How it was run: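 Compounds were tested at 15 concentrations in three independent runs. Dye-loaded CHRM1-CHO cells were exposed 5 min at room temperature before stimulation by acetylcholine added at 50nM. Intracellular calcium was read kinetically on FDSS for 3 min.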

[11] = target: Muscarinic acetylcholine receptor M1 (Homo sapiens) (UniProt P11229); assay: Cholinergic receptor muscarinic 1 (CHRM1) small molecule agonists, cell-based qHTS assay (AID 1963589); further: nearly all actives have a fitted effect of over 35% in size
How it was run: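 Homogeneous fluorescence calcium flux, agonist mode. Human M1-expressing CHO cells; compound dosed at 15 concentrations, three independent runs; signal sampled every 1 sec.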

[12] = target: Beta-2 adrenergic receptor (Homo sapiens) (UniProt P07550); assay: Adrenergic beta2 receptor (ADRB2) small molecule antagonists, cell-based qHTS assay (AID 1963592); further: series mostly up to about 92 µM; nearly all actives have a fitted effect of over 50% in size
Beta-2 adrenergic receptor (Homo sapiens), sequence (P07550 whole entry, looked up): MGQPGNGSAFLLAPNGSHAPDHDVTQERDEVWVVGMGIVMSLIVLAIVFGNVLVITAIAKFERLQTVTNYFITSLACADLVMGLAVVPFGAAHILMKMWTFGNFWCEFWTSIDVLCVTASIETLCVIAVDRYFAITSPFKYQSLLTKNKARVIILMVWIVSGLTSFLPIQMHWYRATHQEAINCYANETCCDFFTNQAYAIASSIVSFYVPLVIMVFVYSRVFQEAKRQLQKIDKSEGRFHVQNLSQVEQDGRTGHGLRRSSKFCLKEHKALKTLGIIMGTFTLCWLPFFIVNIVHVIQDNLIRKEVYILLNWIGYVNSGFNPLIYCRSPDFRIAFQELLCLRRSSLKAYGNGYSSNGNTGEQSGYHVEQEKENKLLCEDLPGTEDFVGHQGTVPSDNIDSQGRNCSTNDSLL
How it was run: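 Assay format: CHO-ADRB2 cells, 18-20hr seeding at 37C/5% CO2, then compound plus 1nM isoproterenol agonist mix for 0.5hr RT. Homogeneous time-resolved fluorescence cAMP detection after 1hr, expressed as 665/615 nm ratio.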

[13] = target: D(2) dopamine receptor (Homo sapiens) (UniProt P14416); assay: Dopamine D2 receptor (DRD2) small molecule agonists, cell-based qHTS assay (AID 1963594); further: nearly all actives have a fitted effect of over 35% in size
D(2) dopamine receptor (Homo sapiens), sequence (P14416 whole entry, looked up): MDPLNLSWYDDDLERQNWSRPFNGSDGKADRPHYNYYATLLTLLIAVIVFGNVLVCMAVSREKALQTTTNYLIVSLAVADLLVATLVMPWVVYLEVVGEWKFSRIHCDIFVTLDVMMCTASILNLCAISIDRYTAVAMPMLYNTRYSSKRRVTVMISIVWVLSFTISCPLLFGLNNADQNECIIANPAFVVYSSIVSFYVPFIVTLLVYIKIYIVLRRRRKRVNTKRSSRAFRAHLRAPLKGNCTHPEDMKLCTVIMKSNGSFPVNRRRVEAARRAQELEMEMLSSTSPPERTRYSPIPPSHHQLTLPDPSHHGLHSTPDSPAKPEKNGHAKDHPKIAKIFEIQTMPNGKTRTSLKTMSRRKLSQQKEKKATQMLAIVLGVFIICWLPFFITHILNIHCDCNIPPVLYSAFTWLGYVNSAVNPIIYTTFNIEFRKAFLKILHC
How it was run: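 HEK293 cells stably expressing DRD2 were cultured 24 h at 37 C, then given Ro20-1724 (0.1 mM final) and compounds for 10 min at room temperature. NKH477 (200nM) was then added for 30 min. cAMP was read by HTRF.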

[14] = target: D(2) dopamine receptor (Homo sapiens) (UniProt P14416); assay: Dopamine D2 receptor (DRD2) small molecule antagonists, cell-based qHTS assay (AID 1963595; active means well fitted inhibition curve with a large enough effect in the signal ratio in the repeat runs, with a control signal flat; the % refers to the signal ratio)
How it was run: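 Cells were plated and grown for 24 h at 37 °C. Ro20-1724 (0.1 mM final) went in first, then compound for 10 min. NKH477 (200 nM) with quinpirole (12 nM) followed for 30 min at RT, then HTRF detection reagents for 1 h.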

[15] = target: 5-hydroxytryptamine receptor 2A (Homo sapiens) (UniProt P28223); assay: 5-hydroxytryptamine receptor 2A (HTR2A) small molecule antagonists, cell-based qHTS assay (AID 1963586); further: nearly all actives have a fitted effect of over 45% in size
How it was run: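 CHO cells stably expressing human HTR2A were plated for 18 h at 37 C, then loaded with calcium dye for 1 h. Compounds were preincubated 5 min at room temperature before DOI (4 nM solution) was added. Kinetic fluorescence was read for 3 min.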

[16] = cAMP Responsive Elements (CRE) small molecule antagonists, cell-based qHTS assay (AID 1963591; active means well fitted inhibition curve with a large enough effect in the signal ratio in the repeat runs, not every such curve was filed as active; the % refers to the signal ratio)
How it was run: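 First, CRE-bla HEK293T cells settled 18 h at 37 C. Next, compound and 0.25 uM final NKH477 were applied for 3 h. Last, LiveBLAzer B/G substrate was loaded for 2 h at room temperature.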

[17] = target: Beta-2 adrenergic receptor (Homo sapiens) (UniProt P07550); assay: Adrenergic beta2 receptor (ADRB2) small molecule agonists, cell-based qHTS assay (AID 1963593);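 further: CHO cells stably overexpressing human ADRB2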
How it was run: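 CHO cells stably over-expressing ADRB2 were plated overnight at 37C, then dosed with compounds plus a stimulation mix containing 100uM IBMX and 25uM Ro-20-1724 for 0.5hr at room temperature. cAMP was measured by HTRF competition, 1hr.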

[18] = cAMP Responsive Elements (CRE) small molecule agonists, cell-based qHTS assay (AID 1963590)
How it was run: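 HEK 293T cells stably bearing CRE-bla were plated at 2,000 cells per well and rested 18 h. Compounds, positive controls or DMSO were added for 3 h at 37 C. LiveBLAzer B/G substrate was then loaded for 2 h at room temperature.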

[19] = p53 small molecule agonists, cell-based qHTS assay (AID 1963582; active means well fitted activation curve with a large enough effect in the signal ratio in the repeat runs, not every such curve was filed as active; the % refers to the signal ratio)
How it was run: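 16 h compound exposure (37 C) of p53 response element–bla cells, preceded by 5 h recovery at 37 C/5% CO2; read-out via LiveBLAzer B/G FRET substrate, 2 h RT, fluorescence intensity.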

Measured: Potency

O=C1c2ccccc2C(=O)C1C(=O)C(c1ccccc1)c1ccccc1
inactive: [1] | [2] | [3] | [4] | [5] | [6] | [7] | [8] | [9] | [10] | [11] | [12] | [13] | [14]

C#CCN1C(=O)COc2cc(F)c(N3C(=O)C4=C(CCCC4)C3=O)cc21
inactive: [1] | [2] | [3] | [4] | [6] | [7] | [8] | [15] | [9] | [11] | [16] | [12] | [17] | [13] | [14]

C1=CCC=C1
inactive: [1] | [2] | [3] | [4] | [6] | [7] | [8] | [15] | [9] | [10] | [11] | [18] | [16] | [12] | [17] | [13] | [14]

CC(Oc1cc(Cl)c(Cl)cc1Cl)C(=O)O (stereo not drawn)
inactive: [1] | [2] | [3] | [4] | [6] | [7] | [8] | [15] | [9] | [11] | [12] | [13] | [14]

[C-]1=CC=CC1.[Cl][Zr+2][Cl].c1cc[cH-]c1
inactive: [1] | [2] | [3] | [4] | [6] | [7] | [8] | [15] | [9] | [11] | [18] | [16] | [12] | [13] | [14]

CC(=O)[O-].CC(=O)[O-].CC(=O)[O-].[Cr+3]
inactive: [1] | [2] | [3] | [4] | [6] | [8] | [15] | [9] | [10] | [11] | [16] | [12] | [13] | [14]

COP(=S)(OC)Oc1nc(Cl)c(Cl)cc1Cl
inactive: [1] | [2] | [3] | [4] | [6] | [7] | [8] | [19] | [15] | [9] | [10] | [11] | [12] | [17] | [13] | [14]

[Cl-].[Cl-].[Sn+2]
inactive: [1] | [2] | [3] | [4] | [6] | [7] | [8] | [9] | [11] | [18] | [16] | [12] | [13] | [14]

From PubChem BioAssay (Tox21)
